According to the OligoGym collection:
Also: reference of the scale not given here.

Each sequence was assayed against SASH1 (assay: pooled miR-30 sensor sort-seq; sequence = guide strand). Details: shRNA.
Work on TAGCTTTCCGAGTCTTGCCGTT yielded a sensor-assay potency score (higher = more potent) of -0.384.
Work on TAATGTACAATAACTCTTGAGT yielded a sensor-assay potency score (higher = more potent) of -0.698.
Work on TTTTAGGTTAATCCGATCCAGG yielded a sensor-assay potency score (higher = more potent) of -1.32.
In the case of TAACTCTTGAGTCTGTTACTTT, the sensor-assay potency score (higher = more potent) was -0.488.
Sequence TTGAGCTTGAGTGAGTCTGTGT has a sensor-assay potency score (higher = more potent) of 0.495.
With TAACCTCTTAAACTTCACCGAC the sensor-assay potency score (higher = more potent) was -0.612.
With TAGTTGTCAATTTCTGAGGTTC the sensor-assay potency score (higher = more potent) was -0.0207.
For TTTCGTAGCATCCTGAGTCTCG, the sensor-assay potency score (higher = more potent) was 0.799.
TATTTTTTAGACATTCTCTTTC gave a sensor-assay potency score (higher = more potent) of -0.235.
Sequence TTCAGGTACAATCTGAGGGGGC has a sensor-assay potency score (higher = more potent) of -0.224.
TTGACCATCATCATTAGCTGAA was tested, and the sensor-assay potency score (higher = more potent) was 0.388.

What follows are sequences tested against SASH3 in the same assay as above. Details: shRNA.
With TGATCTGGATCACATCTCCTTT the sensor-assay potency score (higher = more potent) was -1.14.
TTTTAGACTGACCTGAAACATT was tested, and the sensor-assay potency score (higher = more potent) was -1.36.
For TAGTCCAGCAGCAGCTCGGCGG, the sensor-assay potency score (higher = more potent) was -1.4.
TTGACCATCTGTAATCAGCCTT gave a sensor-assay potency score (higher = more potent) of 0.123.
With TTGAAGTCTTCCAGTGTCTGGT the sensor-assay potency score (higher = more potent) was 0.225.
With TTGAGCAGGAGGGTGGATGTGT the sensor-assay potency score (higher = more potent) was -0.276.
Sequence TTCTGGAATGTTATCATCCAGA has a sensor-assay potency score (higher = more potent) of -1.05.
Sequence TTGGCAAAATCCTTGAAGCTGC has a sensor-assay potency score (higher = more potent) of -0.67.
Sequence ATCATCTTGCCCATCTTCCTGT has a sensor-assay potency score (higher = more potent) of -0.431.
With TGACCATCTGTAATCAGCCTTG the sensor-assay potency score (higher = more potent) was -0.932.
With TAGCTTTTACCAAAGTTCCTGG the sensor-assay potency score (higher = more potent) was -0.621.
TAGGGTTTTTAGACTGACCTGA gave a sensor-assay potency score (higher = more potent) of 0.692.

The sequences below were run against SC5DL in the same assay as above. Details: shRNA.
In the case of TTTACTATGTATCTTGACTGTA, the sensor-assay potency score (higher = more potent) was -0.0112.
TTTCATTAATGCATGATCGAAG showed a sensor-assay potency score (higher = more potent) of -0.355.
Sequence TTACTATGTATCTTGACTGTAT has a sensor-assay potency score (higher = more potent) of 0.237.
Work on TATCATTATCATACCAACGTTG yielded a sensor-assay potency score (higher = more potent) of -0.725.
TAAACTTAATCTCTCGACGGAC was tested, and the sensor-assay potency score (higher = more potent) was -0.573.
Work on TTATTAAGCACAATGATTCTTA yielded a sensor-assay potency score (higher = more potent) of -0.0651.
TTGAATGAGCCGCCAATCCTAT gave a sensor-assay potency score (higher = more potent) of -0.95.
In the case of TTGAAGAATTAACCATTCCTGA, the sensor-assay potency score (higher = more potent) was -0.422.
With TAAAAAAATAGTAATCTGCAAC the sensor-assay potency score (higher = more potent) was -0.802.
AAGACTAATAGCTTGTCGGAAG gave a sensor-assay potency score (higher = more potent) of -1.
TTAACCAAGATGTACAGACTTA showed a sensor-assay potency score (higher = more potent) of -0.113.
With TATATGGTAAGGTAGACTCTGA the sensor-assay potency score (higher = more potent) was -0.406.

Each sequence was assayed against SCAF4 in the same assay as above. Details: shRNA.
TCTACCTGAATTGAACTGCTGC showed a sensor-assay potency score (higher = more potent) of 0.449.
With TTGTCTGAAACAGCTGAGCCAC the sensor-assay potency score (higher = more potent) was -1.31.
Work on TTGTTCTACTTCCATTTCCTGC yielded a sensor-assay potency score (higher = more potent) of -0.925.
Work on TAACTGAGCTGTGATAGCCTGA yielded a sensor-assay potency score (higher = more potent) of -0.339.
In the case of TAGTACTGCAAACACTTGCAGT, the sensor-assay potency score (higher = more potent) was -0.842.
